Measurements: PubChem BioAssay (EPA / NIEHS)
Activity calls are given as the source filed them. Rule for the calls: active = hit-call score of the fitted dose curve at least 0.9, where 1 is the maximum; inactive = score below 0.9.

Tests used:
[1] = ATG_ISRE_CIS: Attagene CIS-FACTORIAL HepG2 Assay for human Interferon Regulatory Factor 1 (IRF1) binding to an Interferon-Stimulated Response Element (ISRE) (AID 2282948); conditions: HepG2 ISRE cis-reporter (Attagene), mRNA transcription readout; actives raise or lower the signal
How it was run: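 Read-out: fluorescent RT-PCR products resolved by capillary electrophoresis, reporting endogenous transcription factor activity via ISRE-driven reporter mRNA in transfected HepG2 cells dosed for 24 h; gain or loss fitted relative to DMSO.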

[2] = ATG_M_32_CIS: Attagene CIS-FACTORIAL HepG2 Assay for M32 Transcription Factor (Internal Marker) (AID 2282949); conditions: HepG2 Attagene cis-factorial M32 reporter, mRNA; actives raise or lower the signal;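 note: background control marker of the multiplexed CIS panel rather than a real target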
How it was run: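 HepG2 human liver cells transiently transfected with cis-promoter-driven multiple reporter transcription units, dosed 24 h. Reporter mRNA quantified by RT-PCR, FAM-labelled primer extension, HpaI digest and capillary electrophoresis; bidirectional fit versus DMSO baseline.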

[3] = ATG_M_06_CIS: Attagene CIS-FACTORIAL HepG2 Assay for M06 Transcription Factor (Internal Marker) (AID 2282950); conditions: HepG2 Attagene CIS-FACTORIAL M06 internal marker reporter; actives raise or lower the signal
How it was run: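 Serves as a background control readout. Transfected HepG2 exposed to compounds for 24 h, then reporter transcripts quantified by fluorescent RT-PCR and capillary electrophoresis. Both directions fitted against DMSO baseline.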

[4] = biological target: Hypoxia-inducible factor 1-alpha (Homo sapiens) (UniProt Q16665); test: ATG_HIF1a_CIS: Attagene CIS-FACTORIAL HepG2 Assay for human Hypoxia Inducible Factor 1 (HIF1A) (AID 2282951); conditions: HepG2 Attagene cis-factorial HIF1a reporter transcription; actives raise or lower the signal
How it was run: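 Dosed 24 h, transfected HepG2 cells yielded total RNA whose reporter transcripts were RT-PCR-amplified and sized by capillary electrophoresis using fluorescent labelling; DMSO defined baseline, with gain and loss of signal both fitted.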

[5] = biological target: Hepatocyte nuclear factor 6 (Homo sapiens) (UniProt Q9UBC0); test: ATG_HNF6_CIS: Attagene CIS-FACTORIAL HepG2 Assay for human Hepatocyte Nuclear Factor 6 (HNF6) (AID 2282952); conditions: HepG2 Attagene cis-factorial HNF6 reporter transcription; actives raise or lower the signal
How it was run: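 Activity values derive from bidirectional fitting against DMSO of reporter mRNA levels, measured by capillary electrophoresis of labelled RT-PCR products from HepG2 cells exposed 24 h.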

[6] = biological target: Heat shock factor protein 1 (Homo sapiens) (UniProt Q00613); test: ATG_HSE_CIS: Attagene CIS-FACTORIAL HepG2 Assay for human Heat Shock Transcription Factor 1 (HSE) (AID 2282953); conditions: HepG2 HSE cis-reporter, Attagene RNA transcription; actives raise or lower the signal
How it was run: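 Endogenous transcription factor activity in transiently transfected HepG2, read as reporter mRNA by RT-PCR with fluorescent capillary electrophoresis after 24 h. Gain or loss of signal fitted versus DMSO baseline.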

[7] = ATG_MRE_CIS: Attagene CIS-FACTORIAL HepG2 Assay for human Metal Responsive Element (MRE) (AID 2282954); conditions: HepG2 MRE cis-reporter transcription, Attagene multiplex; actives raise or lower the signal
How it was run: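 Measured here is mRNA induction from an MRE cis-element reporter in HepG2 after 24 h, quantified by fluorescence of labelled RT-PCR products on capillary electrophoresis; gain- and loss-of-signal fits use DMSO as baseline.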

[8] = ATG_PBREM_CIS: Attagene CIS-FACTORIAL HepG2 Assay for human Phenobarbital-responsive Enhancer Module (PBREM) (AID 2282955); conditions: HepG2 PBREM cis-reporter, Attagene multiplexed transcription; actives raise or lower the signal
How it was run: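 Transfected liver-derived HepG2 cells exposed 24 h; PBREM reporter transcript quantified via RT-PCR and capillary electrophoresis, with activity in either direction referenced to DMSO.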

[9] = biological target: Paired box protein Pax-6 (Homo sapiens) (UniProt P26367); test: ATG_Pax6_CIS: Attagene CIS-FACTORIAL HepG2 Assay for human Paired Box 6 (PAX6) (AID 2282956); conditions: HepG2 CIS-FACTORIAL PAX6 reporter transcription, RNA readout; actives raise or lower the signal
How it was run: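 Readout: reporter transcript fluorescence after RT-PCR and capillary electrophoresis. Cells: HepG2, transiently transfected with cis-regulated MRTUs. Exposure 24 h. Gain or loss of signal fitted bidirectionally relative to DMSO.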

[10] = ATG_PXRE_CIS: Attagene CIS-FACTORIAL HepG2 Assay for human Pregnane X Receptor Element (PXRE) (AID 2282957); conditions: HepG2 Attagene CIS-FACTORIAL PXRE reporter, mRNA; actives raise or lower the signal
How it was run: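 Fluorescent capillary electrophoresis of amplified reporter cDNA gave the signal, collected 24 h after dosing HepG2 cells that held transfected cis-element reporter constructs.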

[11] = ATG_PPRE_CIS: Attagene CIS-FACTORIAL HepG2 Assay for human Peroxisome Proliferator-activated Response Element (PPRE) (AID 2282958); conditions: HepG2 PPRE cis-element reporter, Attagene transcription factor profiling; actives raise or lower the signal
How it was run: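 Measured endpoint: PPRE-controlled reporter mRNA, detected by RT-PCR and capillary electrophoresis fluorescence, from transiently transfected HepG2 cells 24 h after dosing. Curves fitted in both directions using DMSO baseline.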

[12] = ATG_RORE_CIS: Attagene CIS-FACTORIAL HepG2 Assay for human RAR-related Orphan Receptor Element (RORE) (AID 2282959); conditions: HepG2 Attagene cis-factorial RORE reporter, mRNA; actives raise or lower the signal
How it was run: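 Transiently transfected HepG2 reporter cells were treated 24 h. Reporter transcripts were detected by RT-PCR and capillary electrophoresis, with bidirectional fitting against DMSO.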

[13] = ATG_Sox_CIS: Attagene CIS-FACTORIAL HepG2 Assay for human SRY-box transcription factor (SOX) (AID 2282960); conditions: HepG2 Attagene cis-factorial SOX reporter, mRNA; actives raise or lower the signal
How it was run: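 Gain- or loss-of-signal endpoint, fitted bidirectionally with DMSO as negative control. Based on reporter mRNA from transfected HepG2 cells harvested 24 h post-treatment and quantified via RT-PCR and capillary electrophoresis.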

[14] = biological target: Transcription factor Sp1 (Homo sapiens) (UniProt P08047); test: ATG_Sp1_CIS: Attagene CIS-FACTORIAL HepG2 Assay for human Specificity Protein 1 (Sp1) (AID 2282961); conditions: HepG2 Sp1 cis-reporter transcription, actives raise or lower the signal
How it was run: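 Endpoint reflects endogenous Sp1 transcriptional activity, not an exogenous fusion protein: HepG2 cells with transfected cis-regulated reporters, 24 h dosing, RT-PCR/capillary electrophoresis mRNA read-out, DMSO-normalised bidirectional fit.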

[15] = ATG_SREBP_CIS: Attagene CIS-FACTORIAL HepG2 Assay for human Sterol Regulatory Element Binding (SREBP) (AID 2282962); conditions: HepG2 Attagene cis-factorial SREBP reporter, mRNA; actives raise or lower the signal
How it was run: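 Readout: fluorescent reporter-transcript peaks resolved by capillary electrophoresis after RT-PCR. Cells were human HepG2 carrying transfected cis-promoter reporter constructs, dosed for 24 h. Gain or loss of signal was fitted against DMSO controls.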

[16] = biological target: Signal transducer and activator of transcription 3 (Homo sapiens) (UniProt P40763); test: ATG_STAT3_CIS: Attagene CIS-FACTORIAL HepG2 Assay for human Signal Transducer and Activator of Transcription 3 (STAT3) (AID 2282963); conditions: HepG2, Attagene cis-factorial STAT3 reporter transcription; actives raise or lower the signal
How it was run: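 Fluorescence intensity of 6-FAM-labelled reporter fragments, separated by capillary electrophoresis after RT-PCR, gave the signal. Cells were HepG2 transfected with cis-element reporter units and treated 24 h; fitting was bidirectional relative to DMSO.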

[17] = ATG_TA_CIS: Attagene CIS-FACTORIAL HepG2 Assay for human TA Basal Promoter (AID 2282964); conditions: HepG2 Attagene CIS-factorial TA basal promoter reporter; actives raise or lower the signal
How it was run: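 Background-control readout: TA basal promoter reporter mRNA, fitted in both directions relative to DMSO. Measured by RT-PCR and capillary electrophoresis 24 hours after treating HepG2 human liver cells transiently carrying multiplexed cis-regulated reporter constructs.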

[18] = ATG_TCF_b_cat_CIS: Attagene CIS-FACTORIAL HepG2 Assay for human T-Cell-Factor with beta-catenin (TCF/b-cat) (AID 2282965); conditions: HepG2 TCF/beta-catenin cis-reporter transcription, actives raise or lower the signal
How it was run: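 HepG2 cells transiently transfected with cis-promoter-driven multiplexed reporter units; reporter mRNA measured 24 h after dosing by RT-PCR, FAM labelling, HpaI digestion and capillary electrophoresis. Bidirectional fitting relative to DMSO baseline.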

[19] = ATG_GRE_CIS: Attagene CIS-FACTORIAL HepG2 Assay for human Glucocorticoid Response Elements (GRE) (AID 2282947); conditions: HepG2 GRE cis-reporter, Attagene multiplex mRNA; actives raise or lower the signal
How it was run: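 Fluorescence intensity of reporter-specific cDNA fragments, separated by capillary electrophoresis, provides the signal. Constructs carry cis-regulating promoters in transiently transfected HepG2 liver cells; 24 h incubation; fitting is bidirectional against DMSO.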

Measured: AC50

Hypoxia-inducible factor 1-alpha (Homo sapiens), sequence (Q16665 whole entry, looked up): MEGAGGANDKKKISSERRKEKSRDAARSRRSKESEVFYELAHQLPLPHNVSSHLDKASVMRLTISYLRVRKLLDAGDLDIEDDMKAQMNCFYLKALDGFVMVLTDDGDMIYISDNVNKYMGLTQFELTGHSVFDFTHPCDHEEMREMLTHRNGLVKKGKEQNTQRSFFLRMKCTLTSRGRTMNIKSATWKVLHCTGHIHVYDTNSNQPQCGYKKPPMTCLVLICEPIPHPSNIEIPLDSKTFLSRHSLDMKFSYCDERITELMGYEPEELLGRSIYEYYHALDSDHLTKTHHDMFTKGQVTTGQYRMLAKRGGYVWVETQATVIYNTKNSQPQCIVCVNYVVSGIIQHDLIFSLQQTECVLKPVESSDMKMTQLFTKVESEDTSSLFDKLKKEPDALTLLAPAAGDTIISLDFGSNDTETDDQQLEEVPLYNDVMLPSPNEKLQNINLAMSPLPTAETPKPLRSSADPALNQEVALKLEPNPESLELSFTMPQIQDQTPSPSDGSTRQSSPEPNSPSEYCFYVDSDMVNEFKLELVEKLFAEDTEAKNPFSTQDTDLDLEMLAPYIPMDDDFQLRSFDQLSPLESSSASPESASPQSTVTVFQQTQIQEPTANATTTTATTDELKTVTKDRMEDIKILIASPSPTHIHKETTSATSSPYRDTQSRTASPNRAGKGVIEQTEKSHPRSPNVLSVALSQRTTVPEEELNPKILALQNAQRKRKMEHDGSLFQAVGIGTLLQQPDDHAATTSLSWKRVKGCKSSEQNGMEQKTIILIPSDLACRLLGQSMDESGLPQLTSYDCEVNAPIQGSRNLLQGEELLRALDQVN
Paired box protein Pax-6 (Homo sapiens), sequence (P26367 whole entry, looked up): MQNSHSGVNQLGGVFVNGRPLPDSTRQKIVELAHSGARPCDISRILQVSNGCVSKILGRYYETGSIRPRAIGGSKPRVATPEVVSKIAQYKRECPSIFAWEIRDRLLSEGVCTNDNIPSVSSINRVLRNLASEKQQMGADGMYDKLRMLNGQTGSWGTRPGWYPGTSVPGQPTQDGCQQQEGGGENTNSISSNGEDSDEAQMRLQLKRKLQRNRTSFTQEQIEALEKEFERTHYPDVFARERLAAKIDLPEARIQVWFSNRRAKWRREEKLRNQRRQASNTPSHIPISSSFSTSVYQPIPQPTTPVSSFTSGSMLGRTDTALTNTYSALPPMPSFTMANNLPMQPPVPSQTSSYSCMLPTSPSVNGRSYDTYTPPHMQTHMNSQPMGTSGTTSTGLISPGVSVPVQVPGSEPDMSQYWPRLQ
Signal transducer and activator of transcription 3 (Homo sapiens), sequence (P40763 whole entry, looked up, the tested form may be a part): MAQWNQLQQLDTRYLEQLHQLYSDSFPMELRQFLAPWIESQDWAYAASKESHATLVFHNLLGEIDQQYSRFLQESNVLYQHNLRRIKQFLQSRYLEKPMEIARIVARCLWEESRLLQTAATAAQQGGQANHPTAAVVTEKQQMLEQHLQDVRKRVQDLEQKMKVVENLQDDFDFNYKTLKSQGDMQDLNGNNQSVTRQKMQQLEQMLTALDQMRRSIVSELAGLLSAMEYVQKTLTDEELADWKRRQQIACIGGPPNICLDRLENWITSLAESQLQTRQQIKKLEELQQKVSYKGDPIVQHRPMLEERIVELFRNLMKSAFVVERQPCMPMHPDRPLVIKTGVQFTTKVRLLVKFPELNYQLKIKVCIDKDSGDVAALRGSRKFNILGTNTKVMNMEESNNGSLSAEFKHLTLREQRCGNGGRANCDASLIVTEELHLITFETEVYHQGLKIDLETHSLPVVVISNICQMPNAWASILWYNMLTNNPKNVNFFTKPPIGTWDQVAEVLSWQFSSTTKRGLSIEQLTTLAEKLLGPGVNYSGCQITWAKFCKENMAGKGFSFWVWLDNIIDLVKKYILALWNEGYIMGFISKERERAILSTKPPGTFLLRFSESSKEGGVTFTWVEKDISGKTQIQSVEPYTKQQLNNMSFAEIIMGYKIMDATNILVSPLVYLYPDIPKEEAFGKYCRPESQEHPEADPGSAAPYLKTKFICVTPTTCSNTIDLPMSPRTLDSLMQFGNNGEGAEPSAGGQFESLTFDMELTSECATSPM
Hepatocyte nuclear factor 6 (Homo sapiens), sequence (Q9UBC0 whole entry, looked up): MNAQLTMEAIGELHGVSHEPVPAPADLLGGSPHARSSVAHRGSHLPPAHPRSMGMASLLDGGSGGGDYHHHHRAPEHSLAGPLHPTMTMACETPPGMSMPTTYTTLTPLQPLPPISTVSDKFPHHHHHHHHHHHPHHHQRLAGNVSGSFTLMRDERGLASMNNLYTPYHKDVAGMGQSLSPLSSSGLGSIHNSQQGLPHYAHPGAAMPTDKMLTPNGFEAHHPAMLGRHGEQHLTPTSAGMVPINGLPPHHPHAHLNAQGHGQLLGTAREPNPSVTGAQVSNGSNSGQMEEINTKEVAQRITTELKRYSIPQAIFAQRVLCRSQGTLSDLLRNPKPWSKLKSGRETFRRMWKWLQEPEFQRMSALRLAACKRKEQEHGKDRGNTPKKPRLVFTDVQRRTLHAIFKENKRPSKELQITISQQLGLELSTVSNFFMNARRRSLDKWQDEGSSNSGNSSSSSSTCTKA
Heat shock factor protein 1 (Homo sapiens), sequence (Q00613 whole entry, looked up): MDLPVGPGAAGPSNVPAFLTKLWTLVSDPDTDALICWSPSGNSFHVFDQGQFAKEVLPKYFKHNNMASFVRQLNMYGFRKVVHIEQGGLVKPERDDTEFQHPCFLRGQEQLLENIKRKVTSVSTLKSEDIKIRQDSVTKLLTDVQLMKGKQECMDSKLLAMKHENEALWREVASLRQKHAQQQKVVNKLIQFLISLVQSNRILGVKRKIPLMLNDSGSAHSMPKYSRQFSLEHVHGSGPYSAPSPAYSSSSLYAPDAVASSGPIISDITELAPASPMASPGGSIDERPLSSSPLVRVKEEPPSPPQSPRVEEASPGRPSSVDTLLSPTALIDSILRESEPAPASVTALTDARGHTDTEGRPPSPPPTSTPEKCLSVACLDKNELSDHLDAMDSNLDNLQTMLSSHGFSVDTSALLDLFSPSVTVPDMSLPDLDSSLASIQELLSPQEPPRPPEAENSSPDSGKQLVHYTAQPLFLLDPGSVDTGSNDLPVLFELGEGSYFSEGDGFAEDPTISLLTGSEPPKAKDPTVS
Transcription factor Sp1 (Homo sapiens), sequence (P08047 whole entry, looked up, the tested form may be a part): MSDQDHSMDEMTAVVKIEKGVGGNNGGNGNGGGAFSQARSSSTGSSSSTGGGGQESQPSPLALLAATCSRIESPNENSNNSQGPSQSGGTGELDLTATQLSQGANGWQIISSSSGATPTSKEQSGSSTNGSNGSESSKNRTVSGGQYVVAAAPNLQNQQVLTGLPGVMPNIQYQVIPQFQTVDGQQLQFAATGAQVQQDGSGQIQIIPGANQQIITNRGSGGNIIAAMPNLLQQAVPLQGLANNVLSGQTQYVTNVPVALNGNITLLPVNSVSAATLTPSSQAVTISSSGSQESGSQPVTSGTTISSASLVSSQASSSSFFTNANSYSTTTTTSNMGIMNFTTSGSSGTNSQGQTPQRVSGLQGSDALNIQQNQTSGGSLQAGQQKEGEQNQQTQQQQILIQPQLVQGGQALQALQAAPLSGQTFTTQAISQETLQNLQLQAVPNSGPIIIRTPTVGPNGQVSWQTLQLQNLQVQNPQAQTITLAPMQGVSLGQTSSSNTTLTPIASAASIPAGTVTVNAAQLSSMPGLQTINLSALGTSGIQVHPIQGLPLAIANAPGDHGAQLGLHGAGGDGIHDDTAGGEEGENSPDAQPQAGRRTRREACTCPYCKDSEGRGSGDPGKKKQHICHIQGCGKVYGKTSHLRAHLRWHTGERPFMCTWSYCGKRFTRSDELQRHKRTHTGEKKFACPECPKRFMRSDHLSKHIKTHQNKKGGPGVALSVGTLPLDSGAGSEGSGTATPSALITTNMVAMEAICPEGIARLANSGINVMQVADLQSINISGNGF

CC[Si](OC(C)=O)(OC(C)=O)OC(C)=O
active: [8] 18.7 µM | [10] 6.28 µM
not listed: [19]
inactive: all other assays above

CC(C=O)Cc1ccc(C(C)C)cc1 (configuration not stated)
active: [10] 24 µM
not listed: [5] | [6] | [8] | [13] | [15]
inactive: all other assays above

CC1(C)[C@@H]2CC[C@@]1(C)[C@H](O)C2
active: [4] 100 µM
not listed: [2] | [8] | [11] | [13]
inactive: all other assays above

O=C[C@@H](O)[C@H](O)[C@H](O)CO
not listed: [19]
inactive: all other assays above

CCCCNC(=O)NS(=O)(=O)c1ccc(N)cc1
not listed: [6] | [10] | [19]
inactive: all other assays above

CC(C)(C)c1cc(CCC(=O)NN)cc(C(C)(C)C)c1O
active: [7] 186 µM | [10] 10.2 µM
not listed: [6] | [12] | [19]
inactive: all other assays above

CC1(C)OC[C@@H]2O[C@@]3(C(=O)O)OC(C)(C)O[C@H]3[C@@H]2O1
not listed: [6] | [11] | [19]
inactive: all other assays above

C=C(C)[C@@H]1CCC2=CC(=O)C[C@@H](C)[C@]2(C)C1
active: [10] 2.33 µM
not listed: [5] | [8] | [19]
inactive: all other assays above

O=S(=O)(O)c1cccc2c(S(=O)(=O)O)cccc12
not listed: [5] | [11] | [12] | [19]
inactive: all other assays above

O=C=NC1CCC(CC2CCC(N=C=O)CC2)CC1 (configuration not stated)
active: [2] 164 µM | [8] 63.1 µM | [11] 68.9 µM | [12] 69.6 µM | [16] 164 µM | [18] 69.3 µM
not listed: [6] | [10] | [15] | [19]
inactive: all other assays above

CC(C)C1CCC(O)CC1 (configuration not stated)
not listed: [8] | [10] | [11] | [19]
inactive: all other assays above

CC(C)=CCCC(C)=CCCC(C)=CCO
not listed: [6] | [8] | [10] | [15] | [19]
inactive: all other assays above

O=C[C@H](O)[C@H](O)[C@H](O)CO
not listed: [5] | [12] | [19]
inactive: all other assays above

CCCCCC(CO)CCC (configuration not stated)
not listed: [2] | [6] | [8] | [10] | [11] | [19]
inactive: all other assays above

O=C(O)CCCCCCCC(=O)O
not listed: [4] | [11] | [19]
inactive: all other assays above

CC1CC(OC(=O)c2ccccc2O)CC(C)(C)C1 (configuration not stated)
active: [10] 25.8 µM
not listed: [4] | [8] | [12] | [15] | [19]
inactive: all other assays above
